Assay outcomes: PubChem, National Center for Advancing Translational Sciences (NCATS)
Shown is part of a subset that was picked to be rich in hits.
CHX counter: counter-screen for Shiga toxin inhibitors: cycloheximide protein synthesis inhibition | AID 2314 | cell reporter, cycloheximide protein synthesis inhibition counterscreen | 300,000 tested, 12% active | max response, %; in the data active = max response mostly above about 13%, no sharp cut-off; inactive = mostly below about 14%; note: read at 38.3 µM for the half of the compounds with a filed dose; 0% is about no effect
Shiga toxin inh: inhibitors of Shiga toxin in Vero cells. Vero cells, Shiga toxin protein synthesis inhibition reporter. inhibition, % at 38.7 µM. 290,000 tested, 9.2% active. AID 2315; in the data active = inhibition mostly above about 28%, no sharp cut-off; inactive = mostly below about 43%; note: 0% is about no effect
FBPA Giardia inh: inhibitors of Giardia lamblia fructose-1,6-bisphosphate aldolase; A8B2U2; 290,000 tested, 0.71% active; purified Giardia FBPA; Potency, µM (doses to about 59.6 µM), without a hit: top-dose activity, negative = inhibition, actives largely listed as inhibitors; note: potency is the fitted concentration of half-maximal effect; % is set by controls: 0 for no effect and ±100 for the full control effect; nearly all actives have a fitted effect of over 55% in size
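40 nM FBPA preincubated 10 min at RT with compound (up to 57.5 uM final), then substrate plus GAPDH/TPI/NAD/arsenate coupling and diaphorase/resazurin added. Fluorescence read after 20 min at RT, 525/598 nm.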
RE007 growth inh: less growth of the S. pombe RE007 Vpr strain. S. pombe RE007 Vpr strain, BacTiter-Glo ATP luminescence, 24 h. Potency, µM (series often up to 92.2 µM), without a hit: top-dose activity change, negative = less growth, hits mostly inhibitors. 360,000 tested, 0.21% active. AID 651644; active = well fitted falling curve with a large enough effect; inconclusive = small, poorly fitted or top-dose-only effect; inactive = no such curve, though single readings can be large or run the other way; note: potency is the fitted concentration of half-maximal effect; % is set by controls: 0 for no effect and ±100 for the full control effect; nearly all actives have a fitted effect of over 50% in size
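Fission yeast RE007 carrying one integrated HIV-1 vpr copy, seeded at OD 0.01 in PMG+AL medium with 23 nL pinned compound. Grown 24 h at 30 degrees; viability read by BacTiter-Glo luminescence after 5 min.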
Tb PYK inh: inhibitors of Trypanosoma brucei pyruvate kinase. Potency, µM (series often up to 76.8 µM), for the others: top-dose activity, negative = inhibition, actives largely listed as inhibitors. 410,000 tested, 0.12% active. Q57TT1. TbPYK enzyme, Kinase-Glo Plus ATP luminescence, 45 min; note: potency is the fitted concentration of half-maximal effect; % is set by controls: 0 for no effect and ±100 for the full control effect; nearly all actives have a fitted effect of over 50% in size
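Enzyme and substrate buffer are dispensed first and compound is pin-transferred. ADP at 130 uM final then starts the reaction, which runs 45 min at room temperature. Detection reagent is added for 10 min before luminescence is imaged.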
LmPK inh: LmPK (Leishmania mexicana) enzyme inhibition; Q27686; purified LmPK, Kinase-Glo ATP luminescence, 1 h; Potency, µM (highest dose often 57.5 µM), for the others: at the highest dose activity change, negative = inhibition, usual class: inhibitors; 290,000 tested, 0.37% active; note: potency is the fitted concentration of half-maximal effect; % is set by controls: 0 for no effect and ±100 for the full control effect
Target sequence (Q27686 whole entry, looked up): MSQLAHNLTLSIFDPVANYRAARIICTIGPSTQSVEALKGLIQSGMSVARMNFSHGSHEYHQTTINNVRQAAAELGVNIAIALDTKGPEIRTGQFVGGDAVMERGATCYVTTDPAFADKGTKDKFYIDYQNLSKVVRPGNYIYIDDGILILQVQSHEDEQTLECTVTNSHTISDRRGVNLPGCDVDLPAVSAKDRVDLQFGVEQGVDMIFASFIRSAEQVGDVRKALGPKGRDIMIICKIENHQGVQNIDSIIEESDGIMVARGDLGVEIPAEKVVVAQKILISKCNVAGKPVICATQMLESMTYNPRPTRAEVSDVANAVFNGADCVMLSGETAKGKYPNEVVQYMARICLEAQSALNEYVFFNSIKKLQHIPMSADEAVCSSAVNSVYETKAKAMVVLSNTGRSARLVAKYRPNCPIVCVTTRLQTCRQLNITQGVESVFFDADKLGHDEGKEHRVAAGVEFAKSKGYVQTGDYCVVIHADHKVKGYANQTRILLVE
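Screened at intermediate enzyme activity to detect both inhibitors and activators: LmPK at 0.1 nM, with a 0.5 nM enzyme column as activation reference. PEP 0.5 mM, ADP 0.1 mM; ATP detected by luminescence after 1 h.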
The depositor's hits bear a star; ? = inconclusive; nt = no result shown; + = active, no number; [ ] = remark or other dose. Unless noted, calls come from the whole dose curve; as a rule, active = well fitted curve in the direction sought with a large enough effect; inconclusive = small, poorly fitted or top-dose-only effect, or another doubt; inactive = no such curve, though single readings can be large; an effect the other way counts as inactive or inconclusive.

SMILES | CHX counter | Shiga toxin inh | FBPA Giardia inh | RE007 growth inh | Tb PYK inh | LmPK inh
O=C(COCc1cc(-c2cccs2)on1)N1CCN(c2ccc(F)cc2)CC1 | nt | nt | nt | nt | 1% | nt
O=C(O)C1(C(=O)O)CCCC1 | nt | nt | nt | 11% | 2% | nt
Cc1ccc(NC(=O)CN2C(=O)S/C(=C/c3ccc(-c4cc(C(=O)O)ccc4C)o3)C2=O)cc1C | -2 | -7 | -15% | 3% | -17% | 9%
CC(C)c1cc(C(=O)N/N=C/c2ccco2)n[nH]1 | 40* | 88* | 4% | 6% | -11% | -15%
NC(=O)COc1ccc(-c2noc(COc3ccc(Cl)cc3)n2)cc1 | nt | nt | nt | nt | 2% | nt
O=C(O)CN1C(=O)/C(=C/c2ccc(SCc3ccccc3)o2)SC1=S | -1 | -5 | 20µM* | 5% | -14% | -4%
Cc1nc(C)c(-c2ccc(SCc3ccccc3C)nn2)s1 | 45* | 34* | 10% | 5% | -5% | 8%
COCCCNC(=O)c1ccc(-n2c(-c3ccccc3)cc3c2CCCCC3)cc1 | 23* | 103* | nt | nt | 1% | nt
Cc1ccc(NC(=O)CSc2n[nH]c(-c3ccco3)n2)cc1 | 28* | 45 | -3% | 2% | 4% | -8%
O=C(Nc1cccc(-c2nn[nH]n2)c1)c1ccc(Br)s1 | 23* | -24 | nt | 1% | -9% | -9%
CNC(=O)Oc1ccc(-c2cn3cc(Cl)ccc3n2)cc1 | 21* | 55 | -22% | -25% | -11% | -10%
c1ccc(-c2nc3c([nH]2)CCc2nonc2-3)cc1 | 31* | 78* | ? | -5% | 1% | -6%
CCOC(=O)c1c(C)[nH]c(C)c1S(=O)(=O)N1CCC(C(=O)Nc2ccc(C)cn2)CC1 | nt | nt | nt | nt | 1% | nt
COc1ccccc1/C=C\C=N\NC(=O)c1ccco1 | 39* | 153* | -12% | 6% | 1% | 0%
COc1ccc2c(c1)CC/C2=N\OC(=O)c1cccc(C)c1 | 52* | 139* | -7% | -10% | -9% | -11%
CCN(CC)CCN(C(=O)c1ccc(CN2CCCCC2)o1)C(C(=O)NC1CCCCC1)c1ccc(F)cc1 (configuration not stated) | 42* | 60* | -6% | 3% | -5% | -8%
COc1ccc(/C(C)=N/NC(=O)c2cc(-c3cccnc3)nc3ccccc23)cc1 | -1 | -12 | 4% | -13% | 1% | 4%
Cc1ccc(/C=C2/CNC/C(=C/c3ccc(C)cc3)C2=O)cc1 | nt | nt | nt | 13% | 3% | nt
COc1ccc(C/C(C)=N/NC(=S)Nc2ccc(Cl)cc2)cc1 | -2 | 1 | ? | -7% | -11% | 3%
Cc1ccc(NC(=O)c2cc(-c3cccs3)on2)cc1 | 38* | 131* | 4% | 9% | 1% | 3%
COc1ccc(CSc2n[nH]c(C)n2)cc1Br | 19 | 25 | 0% | -1% | 2% | 1%
O=C(c1cnn2c(C(F)(F)F)cc(-c3ccccc3)nc12)N1CCCc2ccccc21 | 2 | -2 | 6% | -6% | -2% | 2%
CC(=O)Nc1ccc(-c2cn3ccsc3n2)cc1 | 30* | 62* | 0% | -18% | 4% | -18%
CCN(CC)CCn1c(-c2ccccc2)nc2c(NC3CCCCC3)nc(C)nc21 | nt | nt | 1% | nt | nt | nt
COc1ccc([C@@H]2[C@@H]3C(=O)N(C(C)(C)C)C(=O)[C@@H]3[C@]3(CC(C)C)C(=O)N(c4ccc(C(F)(F)F)cc4)C(=O)N23)cc1 | -3 | -2 | 14% | -2% | 5% | 1%
SMILES | CHX counter | Shiga toxin inh | FBPA Giardia inh | RE007 growth inh | Tb PYK inh | LmPK inh
COc1ccc(-n2c(=O)c3c(c4cc(OC)ccc4n3C)n(C)c2=O)cc1 | nt | nt | nt | nt | 2% | nt
COc1ccc(CNC(=O)Cn2ncc3c(=O)oc4ccc(C)cc4c32)c(OC)c1 | nt | nt | nt | nt | 4% | nt
CC(C)/C=N/NC(=O)c1ccc(Cl)cc1 | 24* | 38 | -5% | -16% | -23% | 0%
OC1c2ccccc2N=C2CCCN21 (configuration not stated) | -3 | -6 | -1% | nt | nt | nt
COc1cc(Cl)c(NS(=O)(=O)c2ccc3c(c2)CC(C)N3C(=O)C2CCC2)c(OC)c1 (configuration not stated) | nt | nt | nt | nt | 3% | nt
O=C(CNC(=O)c1cccs1)NC1=NCCS1 | 42* | 21* | -2% | -2% | 0% | 11%
O=C(CCCCl)Oc1ccc2cc(-c3ccc4ccccc4n3)c(=O)oc2c1 | 20* | 9 | 7% | -28% | -4% | 3%
COc1ccccc1CC(=O)Nc1ccc(-c2noc(COc3ccc(Br)cc3)n2)cc1 | 3 | -14 | -4% | 5% | -6% | 6%
CCC(CC)C(=O)N1CCc2cc(OC)c(OC)cc2C1COc1ccccc1OC (configuration not stated) | nt | nt | nt | nt | -4% | nt
CCCNC(=O)c1cccc(COc2ccccc2OC)c1 | 50* | 123* | 3% | 13% | 3% | -7%
Nc1cc(-c2ccc(Cl)cc2)nn1-c1ccccc1 | 43* | 72* | 1% | -8% | 2% | -5%
CCC1CN(C(=O)N2CCC(C(=O)NCc3cc(OC)ccc3OC)CC2)c2ccccc2O1 (configuration not stated) | nt | nt | nt | nt | -1% | nt
O=S(=O)(c1ccccc1)N1CCN(c2ccccc2)CC1 | -3 | -2 | 5% | 1% | -18% | 2%
CN(CC(=O)Nc1ccc(Cl)c(C(F)(F)F)c1)C(=O)/C=C/c1ccco1 | 14 | 37* | -2% | -4% | -5% | -1%
O=C(O)CCn1cc(C=C2C(=O)NC(=S)NC2=O)c(-c2cccc(Cl)c2)n1 | -1 | -9 | -8% | 10% | 11µM* | 7%
O=S(=O)(Nc1ccc(N2CCCCC2)cc1)c1ccc(F)cc1 | 13* | 51* | -6% | -15% | -2% | 5%
C=CCCN(Cc1ccc(OC)cc1)S(=O)(=O)c1ccccc1Br | -4 | 27 | 8% | nt | nt | nt
CC(C)C[C@@H](CSc1ccccc1)N1CCN(CC(C)C)CCC1=O | 35* | 47* | 7% | -3% | -9% | 2%
CCN(CC)S(=O)(=O)c1ccc2c(c1)N(CC(=O)N1CCN(c3cccc(C)c3)C(C)C1)C(=O)CO2 (configuration not stated) | nt | nt | nt | nt | -7% | nt
N/C(=N\OC(=O)Cc1ccccc1[N+](=O)[O-])c1ccccn1 | 49* | 139* | 0% | 1% | -5% | -4%
CC(=O)Nc1c(C(=O)Nc2cccc(C)c2)nnn1-c1ccc(C)cc1 | nt | nt | nt | nt | 0% | nt
O=[N+]([O-])c1cccc(/C=N/Nc2nc(N3CCOCC3)nc(N3CCOCC3)n2)c1 | -4 | -4 | 1% | 24% | 0% | -1%
COc1ccc2c(c1)c(=O)oc1cc(O)ccc12 | 2 | -5 | 5% | -9% | 0% | 0%
CC(C)CCNC(=O)CN(C(=O)CCC(=O)Nc1nccs1)c1ccc2c(c1)OCCO2 | 35* | 68* | -2% | 0% | 0% | -1%
